Source: PubChem (The Scripps Research Institute Molecular Screening Center)
Rows were chosen to be rich in hits. Some 1.1% of all compounds tested hit in one or more screens of this group.
SRC3 inh: inhibitors of human steroid receptor coactivator 3 (SRC3) | actives 0.17% (n = 360,000) | inhibition, % at 3.6 µM | HEK293 GAL4-SRC3 luciferase reporter, luminescence | Q9Y6Q9 | AID 588352;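 active = inhibition above a per-campaign cutoff, the mean of all compounds plus 3 SD, cut at about 60% in these data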;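 note: 0% = DMSO-treated cells and 100% = gossypol-treated cells at 36 µM; higher means less SRC3-driven luciferase light from the GAL4 reporter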
COUP-TFII inh: NR2F2 (human) inhibition, primary screen. P24468. AID 686940. inhibition, % at 8.6 µM. actives 0.7% (n = 370,000). HEK293T NGFI-A luciferase reporter, luminescence;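 active = inhibition above a per-plate cutoff, mean inhibition of test wells between control levels plus 3 SD, cut at about 38% in these data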;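 note: cells cotransfected with COUP-TFII expression vector driving the NGFI-A reporter; 0% = median of COUP-TF2 test wells and 100% = reporter-only cells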
SRC1 inh: human NCOA1 inhibition; Q15788; HEK293 GAL4-SRC1 luciferase reporter, luminescence; inhibition, % at 3.6 µM; actives 0.12% (n = 360,000); AID 588354;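 active = inhibition above the campaign mean plus 3 SD, with each screening campaign given its own cutoff, cut at about 60% in these data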;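 note: 0% = DMSO treated cells and 100% = gossypol at 36 µM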
GalR3 antagonist: blocks the human galanin receptor 3. HEK293 GalR3-CNG cAMP membrane potential fluorescence; galR3 body fused to GalR1 C-terminus. AID 651719. inhibition, % at 3 µM. O60755. actives 0.44% (n = 360,000);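 active = inhibition above the screen-wide average plus 3 SD, cut at about 13% in these data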;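 note: forskolin and galanin both at EC90 stimulate the cells; cAMP rise reported by CNG channel membrane potential dye signal; 0% = forskolin plus galanin with DMSO and 100% = forskolin alone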
LRH-1 inv ag: inverse agonists of human LRH-1 (NR5A2); O00482; HEK293T StAR-luciferase reporter, LRH-1 transfected, 24 h; inhibition, % at 3.6 µM; actives 0.13% (n = 360,000); AID 602396;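 active = inhibition above the mean inhibition of all tested compounds plus 3 SD, cut at about 73% in these data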;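 note: 0% = DMSO wells and 100% = reporter-only cells lacking LRH-1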
Target sequence (O00482 whole entry, looked up): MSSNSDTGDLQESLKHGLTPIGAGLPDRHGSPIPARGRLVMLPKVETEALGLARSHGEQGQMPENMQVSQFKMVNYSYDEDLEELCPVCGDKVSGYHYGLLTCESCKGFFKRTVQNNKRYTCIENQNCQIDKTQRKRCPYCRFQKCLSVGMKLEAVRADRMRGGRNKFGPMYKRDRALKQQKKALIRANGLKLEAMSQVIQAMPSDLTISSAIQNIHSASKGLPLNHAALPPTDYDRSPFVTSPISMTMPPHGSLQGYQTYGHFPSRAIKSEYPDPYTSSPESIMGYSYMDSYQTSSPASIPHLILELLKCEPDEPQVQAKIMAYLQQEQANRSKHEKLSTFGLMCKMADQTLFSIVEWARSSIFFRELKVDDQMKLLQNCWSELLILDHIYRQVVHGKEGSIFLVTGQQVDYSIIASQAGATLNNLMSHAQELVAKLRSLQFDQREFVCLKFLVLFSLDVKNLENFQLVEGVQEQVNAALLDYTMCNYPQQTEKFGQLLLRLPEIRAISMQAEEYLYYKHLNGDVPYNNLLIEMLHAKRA
SRC2 inh: inhibits human steroid receptor coactivator 2; HEK293 GAL4-SRC2 luciferase reporter, luminescence; inhibition, % at 9 µM; actives 0.17% (n = 370,000);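 active = inhibition above the mean inhibition of all tested compounds plus 3 SD, set per campaign, cut at about 52% in these data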;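 note: 0% = DMSO treated cells and 100% = cells given Gossypol at 36 µM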
GalR3 conf: GalR3 (human) antagonism, confirmation; HEK293 GalR3 CNG cAMP biosensor, membrane potential fluorescence; galR3 fused to GalR1 carboxy tail; challenged with forskolin and galanin at EC90; AID 652245; shares compounds with GalR3 antagonist; actives 59% (n = 1,600); inhibition, % at 3 µM;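 active = inhibition above the primary screen's cutoff, the mean inhibition of all screened compounds plus 3 SD, cut at about 13% in these data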;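 note: 0% = forskolin plus galanin and 100% = forskolin alone with DMSO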
CNG parental: counter-screen for GalR3 antagonists: nonspecific agonists in parental HEK-CNG cells; shares compounds with GalR3 antagonist; HEK293-CNG parental cells, cAMP membrane potential fluorescence; normalised: DMSO wells 0%, forskolin wells 100%; activation, % at 3 µM; actives 10% (n = 1,600); AID 652268; in the data active = activation above about 1.3%
* hit, by the source's call; . = no result given.

SMILES	SRC3 inh	COUP-TFII inh	SRC1 inh	GalR3 antagonist	LRH-1 inv ag	SRC2 inh	GalR3 conf	CNG parental
O=C(CCC(=O)N1CCN(C2c3ccccc3-c3ccccc32)CC1)Nc1nnc(C(F)(F)F)s1	.	-11	.	.	.	-33	.	.
CCc1c(-c2cccc(OC)c2)ncn1CCc1ccccc1OC	.	-10	.	-10	.	6	.	.
CCc1ccc2c(c1)C1(NN=C(c3cccc4ccccc34)S1)C(=O)N2 (stereo unspecified)	-2	5	10	23*	14	4	2	0
Cc1ccc(-n2c(SCC(=O)Nc3ccc(S(=O)(=O)Nc4cc(C)nc(C)n4)cc3)nnc2-c2cccs2)cc1	.	6	.	.	.	-9	.	.
COc1ccc(C(=O)Nc2ccc(N3CCN(Cc4ccccc4)CC3)cc2)cc1	-12	-22	-20	-6	7	-4	.	.
O=C(O)c1ccc(N=N/C(=N\Nc2ccc(C(=O)O)cc2)c2ccccc2)cc1	-28	5	-21	-4	-34	-7	.	.
CC(=O)N1CCC2(CC1)C(C#N)=C(N)Oc1n[nH]c(C(F)(F)F)c12	12	1	5	.	1	-5	6	0
COc1ccc2[nH]c(=O)c(CN(Cc3ccco3)C(c3nnnn3Cc3ccccc3)C(C)C)cc2c1 (stereo unspecified)	-23	-13	0	13*	-20	17	0	0
COc1ccc(C(=O)NCC2CCN(C(=O)C(=O)c3cc4ccccc4o3)CC2)cc1	.	10	.	-6	.	2	.	.
O=C(c1ccc(O)c(Br)c1)c1cc(Br)ccc1O	12	3	-9	4	-21	-1	.	.
COc1ccc(C2=Nn3c(nnc3-c3ccccc3C(F)(F)F)SC2)cc1OC1CCOC1 (stereo unspecified)	-30	-15	-15	15*	28	-19	17*	0
COc1ccc(NC(=O)C2CCN(c3nc(-c4ccc(OC)cc4)no3)CC2)cc1	-16	-17	12	.	14	1	.	.
O=C(Nc1cnn(Cc2ccc(Cl)cc2)c1)c1ccc([N+](=O)[O-])cc1	-3	3	1	3	36	20	.	.
CC1CC(=O)NN=C1c1ccc(N(C)C)c([N+](=O)[O-])c1 (stereo unspecified)	5	-10	-10	60*	20	-22	69*	0
CCOc1ccc(OCc2cccc(C(=O)Nc3ccc(CN4CCCCC4)cc3)c2)cc1	-120	-47	-147	0	-154	-78	.	.
COC(=O)C1=C(C)N(C)C(=NCc2cc(OC)c(OC)c(OC)c2)NC1c1ccc(C(F)(F)F)cc1 (stereo unspecified)	.	2	.	-3	.	-23	.	.
CCCCCC(=O)NNC(=S)NC(C)=O	8	-17	-16	13*	-7	11	2	0
Cc1ccccc1NC(=O)CSc1nc(N)c2c3c(sc2n1)CSC(C)(C)C3	16	14	-5	21*	26	15	39*	0
Cc1ccc(-c2nc(NC(=O)c3nn(C)cc3[N+](=O)[O-])sc2C)cc1C	15	10	-34	-3	8	10	.	.
CCOC(=O)c1ccc(-c2c(-c3ccc(OC)cc3)oc(=O)c3cc(OC)c(OC)cc23)cc1F	-3	2	-23	-5	3	8	.	.
Cn1c(=O)c2cc(NC(=S)NC3CCCCC3)ccc2n1-c1ccccc1	-4	-18	15	-5	-15	10	.	.
CCc1ccc(C(=O)CSc2ncn[nH]2)cc1	-24	0	-28	54*	-22	-7	22*	0
COC(=O)C1=CO[C@@H](O[C@@H]2O[C@H](CO)[C@@H](O)[C@H](O)[C@H]2O)C2C1C=C[C@@]2(O)CO (stereo partly specified)	2	-65	9	.	8	10	8	0
CCOC(=O)Cn1nnnc1C(C(C)C)N(Cc1cccs1)Cc1cc2cc(C)ccc2[nH]c1=O (stereo unspecified)	-14	3	-7	37*	14	-1	28*	1
O=C(OCCN1CCCC12CCC(c1ccccc1)CC2)c1ccccc1 (stereo unspecified)	.	2	.	.	.	-5	.	.
SMILES	SRC3 inh	COUP-TFII inh	SRC1 inh	GalR3 antagonist	LRH-1 inv ag	SRC2 inh	GalR3 conf	CNG parental
Oc1cc2c(c(Cl)c1O)CCNCC2c1ccccc1 (stereo unspecified)	-23	-29	-10	26*	3	-36	32*	1
NC1=NC[C@H](Cc2ccc(O)cc2)N1CCc1cccc(F)c1	20	-10	-5	.	14	4	7	0
O=C(NCC(=O)N1CCN(c2ccccc2)CC1)c1ccc(Cl)cc1	3	-18	-1	14*	20	0	1	0
CC(NC(=O)Nc1nnc(C(F)(F)F)s1)(C(F)(F)F)C(F)(F)F	84*	45*	59	81*	90*	22	88*	0
O=C(COC(=O)/C=C/c1ccco1)NCc1ccccc1Cl	-2	-2	-19	-3	4	-4	.	.
CC(=O)c1sc(Nc2nc3ccc(F)cc3s2)nc1C	-45	-43	-72	-2	-92	-74	.	.
CC(=O)Nc1ccc(NC(=O)c2ccc3sc([C@H]4C[C@H](O)[C@@H](CO)O4)nc3c2)cc1	2	2	-10	-6	9	4	.	.
O=C(Nc1nc(-c2ccc(Cl)cc2Cl)cs1)c1ccc(OCC2CCCO2)cc1 (stereo unspecified)	24	14	23	92*	-9	-3	109*	-1
Cc1cc(C)c2nc(N3C(=O)C(O)=C(C(=O)c4ccco4)C3c3cccc(O)c3)sc2c1 (stereo unspecified)	-15	-5	-21	14*	-22	12	9	0
CCC(=O)c1ccc(OCC(=O)O)cc1	-7	-3	4	.	4	11	-2	0
Cc1ccc(CCNC(=O)C(C)n2nc(C)c3c(C)n(-c4ccccc4)nc3c2=O)cc1 (stereo unspecified)	-7	1	16	0	5	21	.	.
Cc1ccc(Nc2ccc(C(=O)O)cc2N)cc1	.	-57	.	15*	.	-87	3	-1
O/N=C/c1cc(Br)ccc1OCc1ccc(F)cc1	-27	-6	-20	-6	-38	3	.	.
Nc1ncnc2c1ncn2[C@@H]1O[C@H](CNCc2ccc(-c3cc(C(F)(F)F)ccc3Cl)o2)[C@@H](O)[C@H]1O	-1	-47	-13	42*	-9	-27	54*	0
CCOc1cc2c(cc1OC)C(NC(=O)c1ccco1)CC2=O (stereo unspecified)	2	8	-24	17*	10	-16	-1	0
COc1ccc(NC(=O)Cn2nc(C)c([N+](=O)[O-])c2C)cn1	10	-13	-5	0	8	-8	.	.
